Source: article PMC4336329 (PLoS ONE, 2015)
Hit rate of the full screen: of about 310,000 compounds, about 14,000 (4.5%) showed an effect of 50% or more. The effect is printed as a negative number. The full list was thinned out, with strong results kept by preference.

molecular target: human ether-à-go-go-related gene (hERG) potassium channel (human, UniProt Q12809); assay: primary screen, population patch clamp on CHO cells stably expressing hERG; higher = less effect of the substance
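Further: peak tail current of the secondary pulse compared with the same well before compound.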

Chain of human ether-à-go-go-related gene (hERG) potassium channel (Q12809 whole entry, looked up): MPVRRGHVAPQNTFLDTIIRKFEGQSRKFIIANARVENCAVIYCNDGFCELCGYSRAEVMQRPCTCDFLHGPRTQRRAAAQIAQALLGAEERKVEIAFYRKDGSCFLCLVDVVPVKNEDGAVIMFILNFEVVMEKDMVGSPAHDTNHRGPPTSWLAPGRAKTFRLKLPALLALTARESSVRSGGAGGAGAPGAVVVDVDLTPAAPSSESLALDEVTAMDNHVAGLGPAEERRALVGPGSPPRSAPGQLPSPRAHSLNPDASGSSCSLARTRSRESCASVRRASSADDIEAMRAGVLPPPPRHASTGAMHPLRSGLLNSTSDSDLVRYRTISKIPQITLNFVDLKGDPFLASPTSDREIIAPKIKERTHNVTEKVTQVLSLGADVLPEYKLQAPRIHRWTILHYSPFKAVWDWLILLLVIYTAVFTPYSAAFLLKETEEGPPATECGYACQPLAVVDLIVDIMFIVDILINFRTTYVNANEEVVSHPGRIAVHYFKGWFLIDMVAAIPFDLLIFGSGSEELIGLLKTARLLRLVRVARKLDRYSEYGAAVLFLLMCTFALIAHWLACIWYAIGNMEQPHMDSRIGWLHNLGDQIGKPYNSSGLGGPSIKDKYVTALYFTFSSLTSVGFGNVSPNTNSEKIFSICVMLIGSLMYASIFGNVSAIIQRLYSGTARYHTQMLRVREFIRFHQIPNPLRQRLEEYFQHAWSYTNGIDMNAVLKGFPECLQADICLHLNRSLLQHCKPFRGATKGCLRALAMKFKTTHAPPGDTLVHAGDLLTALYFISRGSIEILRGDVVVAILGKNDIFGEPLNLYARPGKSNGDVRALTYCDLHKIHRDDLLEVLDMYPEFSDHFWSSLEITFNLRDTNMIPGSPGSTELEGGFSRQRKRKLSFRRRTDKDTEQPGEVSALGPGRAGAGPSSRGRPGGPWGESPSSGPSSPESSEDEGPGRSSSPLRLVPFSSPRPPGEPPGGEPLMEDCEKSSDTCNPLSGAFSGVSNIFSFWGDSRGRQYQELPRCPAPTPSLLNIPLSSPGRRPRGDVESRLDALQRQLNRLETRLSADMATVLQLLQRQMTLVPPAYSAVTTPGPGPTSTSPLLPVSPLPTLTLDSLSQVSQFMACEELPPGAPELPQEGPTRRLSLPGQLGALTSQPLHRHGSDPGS

Compound	hERG current change (%, negative = inhibition) at 10uM
CC1CCC(NC(=O)c2ccc3snnc3c2)CC1 (centres unmarked)	21.3%
CCc1noc(C)c1C(=O)N1CCCC(C(=O)c2cc(F)ccc2OC)C1 (centres unmarked)	18.6%
Cc1ccc(NC(=O)CSc2nc3ccccc3c(=O)n2Cc2cccs2)cc1	7.4%
NC(=O)CCCn1c(C(=O)c2ccc(Cl)cc2)c2ccc(C(F)(F)F)cc2[n+]1[O-]	-77.9%
CCOc1ccc(C2c3cc(OC)c(OC)cc3CC(=O)N2c2ccccc2)cc1 (centres unmarked)	-26.5%
O=S(=O)(c1cccs1)N1CCc2ccccc2C1	-5.63%
O=C(NCCCn1ccnc1)c1cc(-c2ccc(Cl)cc2)nc2ccccc12	-68.8%
CN(C)CCCNC(=O)CC(c1ccc(F)cc1)c1ccco1 (centres unmarked)	-37.3%
Cc1ccc(C(=O)NCCNC(=O)COc2ccccc2Cl)cn1	6.95%
CCn1cnc2c1c(=O)n(CC(=O)Nc1ccc(C(N)=O)cc1)c(=O)n2Cc1ccccc1	13.8%
Nc1ncc(CN2CCCC(C(=O)Nc3ccc(-c4ccco4)cc3)C2)cn1 (centres unmarked)	-17.8%
CCCC(=O)N1CCC(Cc2ccccc2)CC1	9.83%
COc1ccc(S(=O)(=O)N2CCOCC2)cc1NC(=O)COc1ccccc1OC	22.3%
Clc1ccc2c(c1)C(OC1CN3CCC1CC3)c1ccccc1CS2.O=C(O)/C=C\C(=O)O (centres unmarked)	-50.6%
Cc1ccc(NC(=O)CSc2nnc(-c3cnccn3)n2Cc2ccco2)cc1	-21.3%
Cc1cc(C(F)F)n2nc(C(=O)Nc3sc4c(c3C(N)=O)CCC4)nc2n1	-60.9%
COc1ccc(OC)c(CN2CCN(S(=O)(=O)c3ccccc3)CC2)c1	-79.2%
COc1ccc(C2c3ccc4ccccc4c3Oc3ncn(CCO)c(=N)c32)cc1 (centres unmarked)	-74.2%
CCC(C(=O)O)n1nc(-c2ccccc2)c2cc(Cl)ccc21 (centres unmarked)	13.8%

Compound	hERG current change (%, negative = inhibition) at 10uM
Cc1cccnc1NC(=O)c1ccc(Cl)c(S(=O)(=O)N2CCCCCC2)c1	-65.5%
COc1ccc(NC(=O)Nc2ccc3nccnc3c2)cc1	2.71%
CCOC(=O)C1CCN(Cc2ccc(-c3ccccc3)cc2)CC1	-28.8%
CCOc1ccc2nc(C(=O)N3CCCC(C)C3)sc2c1 (centres unmarked)	-2.28%
CC1CCN(c2nc(-c3ccc(F)cc3)cc(C(F)(F)F)n2)CC1	15.6%
Cc1cccc(-c2nc(CS(=O)CC(=O)N3CC(C)CC(C)C3)c(C)o2)c1 (centres unmarked)	-25.3%
COc1ccc(-n2c(-c3ccccc3Br)nc3ccccc3c2=O)cc1	-20.9%
O=C(/C=C/c1cccs1)NCc1ccccc1	-2.08%
CN1C(=O)/C(=C\c2ccncc2)SC1=Nc1ccccc1	-11.2%
O=C(Cc1ccccc1[N+](=O)[O-])Nc1ccccc1C(=O)N1CCCC1	23.2%
O=C(NCCN1CCOCC1)[C@H](Cc1ccccc1)N1C(=O)c2ccccc2C1=O	-2.06%
O=C(COC(=O)C1CCN(C(=O)c2ccc(Cl)cc2)CC1)Nc1ccccc1F	-56.9%
O=c1[nH][nH]c(-c2ccccc2)c1C=Nc1cccc(Cl)c1	5.35%
COc1cccc(CN(CC(=O)NCC2CCCO2)C(=O)CCC(=O)Nc2cc(C)on2)c1 (centres unmarked)	-0.822%
CCOCCn1c(CN2CCN(C(=O)c3ccco3)CC2)nc2c1c(=O)n(C)c(=O)n2C	-3.37%
CCOC(=O)N1CCN(CC(O)COc2cc(C)cc(C)c2)CC1.Cl (centres unmarked)	-12.7%
COc1ccc(N2CCN(CCCNC(=O)Cn3c(=O)c4cccn4c4cccnc43)CC2)cc1	-57.2%
O=C(NCc1ccco1)/C(=C\c1cccc([N+](=O)[O-])c1)NC(=O)c1ccco1	-64.7%
C=C(C)Cn1c(N2CC(C)CC(C)C2)nc2c1c(=O)[nH]c(=O)n2C (centres unmarked)	2.46%

Compound	hERG current change (%, negative = inhibition) at 10uM
O=C(Nc1ccc2c(c1)OCO2)N1CCN(C/C=C/c2ccccc2)CC1	-15.4%
O=CN1CCN(S(=O)(=O)c2ccc(Cl)c(C(=O)O)c2)CC1	-2.45%
CCOc1cc(N2CCOCC2)c(OCC)cc1NC(=O)CN1C(=O)N(C)C2(CCCCC2)C1=O	-23.5%
O=C(N/N=C/c1cccc(Br)c1)C1CC(=O)N(c2ccccc2)C1 (centres unmarked)	7.68%
CCCCC(O)(CCN1CCOCC1)c1ccc(Cl)cc1.Cl (centres unmarked)	-66.5%
Cc1ccccc1NC(=O)c1ccc(CN2CCc3ccccc3C2)cc1	-16.4%
O=C(CN1c2ccccc2S(=O)(=O)c2ccccc21)NCc1ccccc1	9.11%
COc1ccc(C2Nc3ccccc3C(=O)N2NC(=O)c2ccccc2)cc1OC (centres unmarked)	3.24%
O=C(COc1ccc(-c2ccccc2)cc1)N/N=C/c1ccccc1Br	19.7%
CSC1=NCCN1C(=O)COc1ccccc1	11.3%
COc1ccc(C(=O)N2CCCC2)cc1S(=O)(=O)N1CCOCC1	-1.7%
O=C(COC(=O)C(Cc1ccccc1)NC(=O)c1ccc(Cl)cc1)c1ccc(Cl)cc1 (centres unmarked)	-27.3%
COc1ccccc1NS(=O)(=O)c1cc(NC(=O)C2CC2)ccc1N1CCOCC1	45.4%
C[C@H](NC(=O)N1CCn2c1nc1ccccc12)C(=O)NCc1ccco1	-10.6%
Cc1ccc(-n2nnc3c(=O)n(CC(=O)N4CCOCC4)cnc32)cc1	-3.25%
O=C(c1ccc(CN2CCOCC2)cc1)N1CCN(c2ccccc2F)CC1	-3.33%
COc1ccc(C(C)(C)C)cc1NC(=O)COC(=O)c1nc2nccc(C)n2n1	3.17%
CCC(CC)c1nnc(NC(=O)CCc2ccc(OC)cc2)s1	13.1%
